Compound activity deposited in PubChem BioAssay by several laboratories.
Mtb FBA inh: inhibits M. tuberculosis FBA enzyme; P9WQA3; purified M. tuberculosis FBA, fluorescence read-out; inhibition, % at 1 µM; actives 2.3% (n = 360,000); AID 588726; in the data active = inhibition above about 27%
Target sequence (P9WQA3 whole entry, looked up): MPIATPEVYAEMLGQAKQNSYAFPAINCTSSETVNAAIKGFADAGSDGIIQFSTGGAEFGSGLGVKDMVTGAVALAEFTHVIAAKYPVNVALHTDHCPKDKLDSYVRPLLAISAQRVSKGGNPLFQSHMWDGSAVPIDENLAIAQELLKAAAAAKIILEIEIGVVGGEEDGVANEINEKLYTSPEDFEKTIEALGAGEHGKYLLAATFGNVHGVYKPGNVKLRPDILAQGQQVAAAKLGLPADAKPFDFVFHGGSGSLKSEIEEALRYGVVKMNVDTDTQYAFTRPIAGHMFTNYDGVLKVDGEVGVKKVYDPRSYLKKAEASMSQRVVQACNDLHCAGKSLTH
GDH-TPI counter-1: GDH-TPI coupled enzyme inhibition counter-screen. GDH-TPI coupled enzyme counterscreen, NADH absorbance. inhibition, % at 4.8 µM. actives 1.2% (n = 360,000). AID 588335
Vc quorum ag: quorum light induction in luxS cqsA deficient V. cholerae | V. cholerae BH1578 lux reporter, luminescence, 6 h | activation, % at 18.7 µM | actives 0.16% (n = 350,000); in the data active = activation mostly above about 9.7%, no sharp cut-off
CCHFV vOTU inh: CCHFV vOTU protease inhibition; Pep-AMC fluorescence; inhibition, % at 11.5 µM; actives 0.55% (n = 370,000); AID 651958
Mtb FBA confirm: Mtb FBA inhibition, confirmed; shares compounds with Mtb FBA inh; purified M. tuberculosis FBA, fluorescence read-out; inhibition, % at 1 µM; actives 78% (n = 5,600); in the data active = inhibition above about 27%
GDH-TPI counter-2: GDH-TPI inhibition counter-screen for FBA inhibitors; shares compounds with Mtb FBA inh; GDH-TPI coupled enzyme counterscreen, fluorescence; inhibition, % at 1 µM; actives 81% (n = 5,600); in the data active = inhibition above about 10%
Numbers stand for hits; 0 = inactive; - = no result given; + = active, no number. Most compounds without a hit are left out; they make up all but 3.9% or so of the library. Rule as the data show it, unless noted: active = inhibition above about 30%; inactive = the rest.

SMILES	Mtb FBA inh	GDH-TPI counter-1	Vc quorum ag	CCHFV vOTU inh	Mtb FBA confirm	GDH-TPI counter-2
CCCCC1S/C(=N/N=C/c2ccco2)NC1=O (stereo not drawn)	0	0	0	0	-	-
Nc1ccc(-c2cc3ccccc3c(=O)o2)cc1	0	0	0	0	-	-
CC(C)=CCC[C@H](C)CC1Cc2[nH]c(=S)[nH]c(=O)c2C(c2ccc(F)cc2)O1 (stereo partly drawn)	0	-	-	0	-	-
Cc1ccc(-n2nc(C)cc2NC(=O)COc2cc(C)cc3oc(=O)c4c(c23)CCC4)cc1	0	0	0	0	-	-
O=C(COC(=O)c1ccccc1NCCO)NNC(=O)c1cccs1	59.6	0	0	0	+	+
Cc1oc2c(CN3CCOCC3)c(O)ccc2c(=O)c1-c1ccc(Br)cc1	68	0	-	0	0	0
Nc1nnnn1/N=C/c1cc(Cl)ccc1O	0	0	0	0	-	-
Cc1ccc(C2=CC(c3ccccc3)n3ncnc3N2)cc1 (stereo not drawn)	67.5	0	0	0	87.9	67.4
COc1ccc(N2C(=O)c3ccccc3NC2c2ccc(NC(C)=O)cc2)c(OC)c1 (stereo not drawn)	42	0	0	0	91	64
CCOc1ccc(-c2nnc(-c3ccccc3)o2)cc1	91	0	0	0	88	74
COc1ccc2c(c1)c1ncn(CCN3CCCC3)c(=O)c1n2C	89.2	0	0	0	89.5	74.2
Cc1oc2c(c(C)cc3oc(=O)c(CC(=O)NCCC(=O)O)c(C)c32)c1C	31	0	0	0	159	99
COc1ccc(S(=O)(=O)NC(=O)C2(C)CCN2C(=O)Cc2ccccc2Cl)cc1 (stereo not drawn)	0	0	0	0	-	-
CSC1=NC(C)(C)C=C(/C=C/c2ccc(Cl)cc2Cl)N1	0	0	0	0	-	-
Nc1cc2c3ccccc3ccc2c2ccccc12	62	0	0	0	+	+
O=[N+]([O-])c1ccc(N2CCN(CCO)CC2)cc1NCc1ccco1	0	0	0	0	-	-
COc1c(C(CC(C)C)OC(C)=O)ccc2c1C(=O)OCc1cc(C)cc(O)c1O2 (stereo not drawn)	0	0	0	0	-	-
CC(C)(C)c1ccc(-n2nc(C#N)c(Cl)cc2=O)cc1	0	0	0	0	-	-
CCOC(=O)c1cc2c(=O)n3ccccc3nc2n(CCOC)c1=NC(=O)c1c(-c2c(F)cccc2Cl)noc1C	49	37	0	0	178	166
Cc1oc2c(CN3CCOCC3)c(O)ccc2c(=O)c1-c1ccc(Cl)cc1	65	0	0	0	37	22
CC1=C(C(=O)OCC2CCCO2)C(c2ccncc2)C2=C(CC(C)(C)CC2=O)N1 (stereo not drawn)	38	0	0	0	59	58
CC1CCCN(CCCNC(=O)c2nn(C)c3c2CSc2ccccc2-3)C1 (stereo not drawn)	0	0	0	0	-	-
Cc1ccc(S(=O)(=O)N2CN(CC3CCCO3)c3nc4ccccc4nc32)c(C)c1 (stereo not drawn)	0	0	0	0	-	-
COC(=O)COc1cc(C)cc2oc(=O)c(CC(=O)OC)c(C)c12	93	0	0	0	84	66
CCn1c(-c2cc(-c3ccc(OC(C)C)cc3)nc3ccccc23)n[nH]c1=S	83	0	0	-	0	0
SMILES	Mtb FBA inh	GDH-TPI counter-1	Vc quorum ag	CCHFV vOTU inh	Mtb FBA confirm	GDH-TPI counter-2
CCOC(=O)Cn1c(-c2ccccn2)nc2ccccc21	35	0	0	0	91	79
Cc1ccc(S(=O)(=O)Nc2ccc3c4c(cccc24)CC3)c(C)c1	0	0	0	0	-	-
CCCN(CCC)CCNC(=O)c1cc2c(=O)n(C)c3ccccc3c2n1C	30.5	0	0	0	0	0
Nc1c(C(=O)C2CC2)sc2nc(-c3cccs3)cc(C(F)(F)F)c12	57	0	0	0	44	30
CCOC(=O)c1c(C)oc2ccc(OCC(N)=O)cc12	0	0	0	0	-	-
COc1cc(C(=O)N(Cc2cccnc2)Cc2cc3cc4c(cc3[nH]c2=O)OCCO4)cc(OC)c1OC	28	0	0	0	110	87
O=[N+]([O-])c1ccc2cn(C3OC(CO)C(O)C3O)nc2c1 (stereo not drawn)	0	0	0	0	-	-
CCCn1c(-c2ccc(OC)cc2)nc2c(=O)n(C)c(=O)[nH]c21	71	0	0	0	0	0
COc1ccccc1-c1cc2nc(C)c(CCC(=O)NCc3ccc(F)cc3)c(C)n2n1	0	0	0	0	-	-
